# This is a sample that favours compounds with a hit; in the whole collection about 3.4% have one here.
# SMARCA2 act = SMARCA2 function activation, primary screen; MG213 cells, MMTV-luciferase reporter, dexamethasone, overnight; activation, % at 9.1 µM; hit rate 1% among 370,000; AID 652017; in the data active = activation above about 7.8%;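 note: 0% = vehicle wells and 100% = reference activator wells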
# H9c2 protect = modulators protecting cardiomyocytes from myocardial damage | H9c2 cardiomyocytes, H2O2 injury protection, ATPLite, 2 h | protection from H2O2 cell death, % at 20 µM | hit rate 0.63% among 360,000 | AID 588492;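 active = compounds giving at least 50% protection of heart cells from peroxide-induced death in the single-dose screen, raw or plate-pattern-corrected value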;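 note: 0% = DMSO wells with peroxide and 100% = DMSO wells without peroxide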
# GAA850 FXN act = increases GAA850 frataxin promoter reporter activity. activation, % at 6 µM. HEK293 lucGAA850 FXN promoter luciferase reporter, 24 h; percent of 10 µM SAHA response. hit rate 0.56% among 360,000. AID 540364;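 active = activation above the average of all compounds screened plus 3 SD, cutoff fixed separately per campaign, cut at about 7.5% in these data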;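 note: 0% = DMSO wells and 100% = 10 µM SAHA wells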
# NR2F2 inh = NR2F2 (human) inhibition, primary screen. hit rate 0.7% among 370,000. inhibition, % at 8.6 µM. P24468. HEK293T NGFI-A luciferase reporter, luminescence;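 active = inhibition above a per-plate cutoff, mean inhibition of test wells between control levels plus 3 SD, cut at about 38% in these data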;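 note: cells cotransfected with COUP-TFII expression vector driving the NGFI-A reporter; 0% = median of COUP-TF2 test wells and 100% = reporter-only cells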
# Gli-Sufu block = Gli-Sufu pathway antagonism | Sufu-KO-LIGHT fibroblasts, Gli luciferase reporter luminescence | hit rate 0.74% among 340,000 | inhibition, % at 5 µM | AID 588413;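 active = inhibition above about 55%, limit read from the data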;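 note: 0% = DMSO-treated cells and 100% = wells with medium but no cells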
# GalR3 antag = antagonists of human GalR3 | hit rate 0.44% among 360,000 | inhibition, % at 3 µM | HEK293 GalR3-CNG cAMP membrane potential fluorescence; galR3 body fused to GalR1 C-terminus;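 active = inhibition above the screen-wide average plus 3 SD, cut at about 13% in these data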;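 note: forskolin and galanin both at EC90 stimulate the cells; cAMP rise reported by CNG channel membrane potential dye signal; 0% = forskolin plus galanin with DMSO and 100% = forskolin alone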
# Target sequence (O60755 1-299 limits assumed): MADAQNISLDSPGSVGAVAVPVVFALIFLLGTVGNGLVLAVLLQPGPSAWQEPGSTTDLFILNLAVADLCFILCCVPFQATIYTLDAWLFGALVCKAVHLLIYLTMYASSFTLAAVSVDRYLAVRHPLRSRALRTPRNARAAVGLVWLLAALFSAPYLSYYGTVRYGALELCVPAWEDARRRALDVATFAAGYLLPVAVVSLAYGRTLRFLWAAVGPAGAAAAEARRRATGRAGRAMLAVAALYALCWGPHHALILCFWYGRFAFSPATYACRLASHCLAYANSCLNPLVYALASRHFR
# Gli antag conf = Gli-SUFU antagonism confirmation, single concentration. Sufu-KO-LIGHT cells, Gli luciferase reporter, luminescence. hit rate 40% among 2,500. AID 602428. inhibition, % at 5 µM. shares compounds with Gli-Sufu block;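 active = mean inhibition at 5 µM reaching about 45%, limit read from the data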;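 note: plate controls were DMSO-treated cells for no effect and wells lacking cells for full effect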
# Gli cytotox = cytotoxicity counter-screen for Gli-SUFU antagonists | shares compounds with Gli-Sufu block | hit rate 32% among 2,500 | cytotoxicity, % at 5 µM | Sufu-KO-LIGHT cells cytotoxicity, ATP luminescence;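 active = mean cytotoxicity at 5 µM above about 25%, limit read from the data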;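 note: cells exposed to compound overnight for roughly 16 to 18 hours; plate controls were DMSO wells with cells for no effect and medium without cells for full effect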
# Wnt3a counter = Wnt3a reporter inhibition counter-screen; hit rate 20% among 2,500; Wnt-LIGHT cells, Wnt3a-driven luciferase reporter, luminescence; inhibition, % at 6.25 µM; AID 651995; shares compounds with Gli-Sufu block;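 active = mean inhibition above about 25%, limit read from the data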
# GalR3 antag conf = confirmation of human galanin receptor 3 antagonists. shares compounds with GalR3 antag. HEK293 GalR3 CNG cAMP biosensor, membrane potential fluorescence; galR3 fused to GalR1 carboxy tail; challenged with forskolin and galanin at EC90. inhibition, % at 3 µM. hit rate 59% among 1,600. AID 652245;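 active = inhibition above the primary screen's cutoff, the mean inhibition of all screened compounds plus 3 SD, cut at about 13% in these data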;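 note: 0% = forskolin plus galanin and 100% = forskolin alone with DMSO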
# CNG parental = counter-screen for GalR3 antagonists: nonspecific agonists in parental HEK-CNG cells; shares compounds with GalR3 antag; HEK293-CNG parental cells, cAMP membrane potential fluorescence; normalised: DMSO wells 0%, forskolin wells 100%; activation, % at 3 µM; hit rate 10% among 1,600; in the data active = activation above about 1.3%
# Gal4-VP16 ctr = counter-screen for COUP-TFII antagonists: inhibitors of VP16; shares compounds with NR2F2 inh; HEK293 Gal4-VP16 luciferase reporter, luminescence; inhibition, % at 8.5 µM; hit rate 25% among 2,500; AID 687007; in the data active = inhibition above about 13%
# COUP-TFII conf = confirmation of human COUP-TFII (NR2F2) inhibitors; shares compounds with NR2F2 inh; HEK293 NGFI-A luciferase reporter, luminescence; inhibition, % at 8.5 µM; hit rate 45% among 2,500;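 active = mean inhibition over three repeats above a set limit taken from the earlier primary screen, cut at about 38% in these data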;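 note: 100% = cells given the luciferase reporter alone without the COUP-TF2 vector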
# The depositor's hits bear a star; x = not tested or not shown.
SMILES,SMARCA2 act,H9c2 protect,GAA850 FXN act,NR2F2 inh,Gli-Sufu block,GalR3 antag,Gli antag conf,Gli cytotox,Wnt3a counter,Gal4-VP16 ctr,COUP-TFII conf,others
CN(Cc1ccc(OCC(O)CN2CCCCC2)cc1)Cc1ccnc2ccccc12 (centres undefined),-5,-26,-1,59*,65*,-9,46*,21,11,8,44*,
Cc1cccc(-n2ncc3c2CCCC3NC(=O)Cc2c(C)noc2C)c1C (centres undefined),-3,-13,-3,42*,59*,0,29,31*,7,-1,36,
Cc1cc(NC(=O)Cc2ccccc2)c2ccccc2n1,-6,-20,-3,58*,66*,13*,59*,37*,30*,0,39*,GalR3 antag conf=65*;CNG parental=0
Cc1ccc(-c2c[n+]3c(n2-c2ccccc2)CCC3)cc1,-11,-14,-1,60*,80*,-2,83*,34*,36*,-2,34,
Cc1ccc(-c2c[n+](Cc3cccc(Cl)c3)c3n2CCC3)cc1,-9,-11,0,38*,79*,-3,82*,36*,19,4,8,
COc1cc(-c2cc(C(=O)Nc3ccc(O)cc3)c3ccccc3n2)cc(OC)c1OC,-1,18,-3,-6,6,-3,x,x,x,x,x,
CC#CC[N+](C)(C)CCCCCCCCCCCC,-7,-23,-5,44*,88*,1,89*,31*,17,7,27,
COc1ccc(Nc2nc(N3CCCCC3)c3ccccc3n2)cc1,-2,-21,0,38*,58*,-9,49*,39*,-24,-1,10,
CC(=O)NC(C)C(=O)N1CCCC1C(=O)N1CCCC1C(=O)NC(C)C(=O)NC1C(=O)NC(CC(C)C)C(=O)NC2CCCCNC(=O)CCC(C(=O)NC(Cc3ccc(O)cc3)C(=O)O)NC(=O)C3CCC(=O)OCC(NC(=O)C4CCCN4C(=O)C(Cc4c[nH]c5ccccc45)NC2=O)C(=O)NC(CC(=O)OC1C)C(=O)NC(Cc1c[nH]c2ccccc12)C(=O)N3 (centres undefined),-3,x,x,14,x,x,x,x,x,x,x,
C#CC[N+](C)(C)CCCCCCCCCC,-8,-5,-3,47*,56*,-2,58*,37*,48*,-2,18,
CCOc1ccc(-n2c(-c3ccccc3)c[n+]3c2CCCCC3)cc1,-8,-8,-2,67*,86*,51*,90*,25*,40*,8,49*,GalR3 antag conf=78*;CNG parental=1
O=S1(=O)c2c(NCc3ccco3)cccc2Oc2ccccc2CN1Cc1cn(Cc2ccc(F)cc2)nn1,1,x,x,-6,x,x,x,x,x,x,x,
Cc1nnsc1NC(=O)OCc1ccc(Cl)cc1Cl,-9,-15,1,0,14,-1,x,x,x,x,x,
Cc1cc(C)nc(SCC(=O)Nc2ccnc3ccccc23)n1,-5,-26,-4,65*,64*,55*,67*,14,41*,3,60*,GalR3 antag conf=121*;CNG parental=0
Cc1ccc(OCC(=O)c2cc(C)n(-c3ccccc3)c2C)c([N+](=O)[O-])n1,-9,-16,-13,53*,70*,1,74*,16,87*,-50,-9,
CCCCCC[C@@H](CN(CCCC)S(C)(=O)=O)c1ccccc1,-1,x,x,0,x,x,x,x,x,x,x,
C#CC[N+](C)(C)CCCCCCCCCCCC,-8,-9,-5,41*,84*,4,81*,28*,22,1,30,
COC(=O)[C@]12C[C@H](CC(=O)NCc3ccc(C)o3)C(=O)N(Cc3ccco3)C1=C[C@H](COCc1ccccc1)O[C@@H]2C,-3,x,x,15,x,x,x,x,x,x,x,
COc1ccc(CNc2ncnc3c2[nH]c2ccccc23)cc1,-6,-17,-3,45*,53,-8,64*,16,24,0,35,
Cc1ccc(NC(=O)C2CCN(S(=O)(=O)c3ccc(N4CCCC4=O)cc3)CC2)cc1Cl,-6,-13,-3,66*,81*,-4,84*,41*,8,2,46*,
CCOc1ncccc1C(=O)OCC(=O)c1ccccc1,-2,2,3,-4,-5,0,x,x,x,x,x,
COc1ccc(S[C@]2(C(=O)N3CCCC3)CC(=O)N(c3ccccc3OC)[C@@H]2c2ccc(OC)cc2)cc1,-3,x,x,25,x,x,x,x,x,x,x,
CCOC(=O)C1=C[C@@H](c2ccccc2)N(S(=O)(=O)c2ccc(C)cc2)[C@H]1c1ccc(OC)cc1,-4,3,x,4,x,-7,x,x,x,x,x,
Cc1cc(N2CCC(C)CC2)nc(-c2ccccc2O)n1,-4,-9,-2,-4,-1,9,x,x,x,x,x,
COc1ccc(-n2nnc3c(SC(C(C)=O)C(=O)N(C)C)ncnc32)cc1 (centres undefined),2,-5,1,-8,4,-3,x,x,x,x,x,
NCCCC[C@H](NC(=O)C1CCNCC1)c1nnc([C@@H](N)Cc2ccc(O)cc2)o1,0,4,0,5,-1,x,x,x,x,x,x,GalR3 antag conf=-1;CNG parental=0
O=C(NC1CCCCN(Cc2cccc(Cl)c2)C1=O)c1ccccn1 (centres undefined),-3,x,x,-16,x,x,x,x,x,x,x,
Cc1ccc(C(=O)CN2C(=O)c3ccccc3S2(=O)=O)cc1,-7,-7,-11,74*,78*,4,87*,26*,95*,77*,91*,

# Screens (PubChem BioAssay)
